Assay outcomes deposited in PubChem BioAssay by NMMLSC.
Shown are actives, neighbours in structure and some others; about 0.93% of the full set was active somewhere.
MEP2 TOR yeast – yeast TOR pathway MEP2-GFP modulation; AID 2016; 0.51% of 330,000 active; GFP response vs DMSO, % at 10 µM; S. cerevisiae MEP2-GFP strain, flow cytometry GFP, 3 h; 100% = DMSO control level;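 active means GFP response versus DMSO above a set limit, roughly screen mean plus 3 SD, cut at about 180% in these data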;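 further: median GFP fluorescence of the barcode-gated MEP2-GFP cells per well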
RPL19A-GFP yeast – yeast TOR pathway RPL19A-GFP modulation; percent response vs DMSO, % at 10 µM; 0.3% of 330,000 active; S. cerevisiae RPL19A-GFP strain, flow cytometry, 3 h; stronger effect = lower value; AID 2025;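 active means percent response vs DMSO below 50%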;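 further: median channel GFP fluorescence of the barcoded RPL19A-GFP strain; lower means less RPL19A-GFP as with rapamycin TOR inhibition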
CIT2 TOR yeast – alters CIT2-GFP fluorescence in TOR pathway yeast screen; S. cerevisiae CIT2-GFP strain, flow cytometry, 3 h; 100 means same as DMSO wells; GFP response vs DMSO, % at 10 µM; 0.065% of 320,000 active; AID 2029;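 active means GFP response relative to DMSO above a set limit, near the screen mean plus 3 SD, cut at about 150% in these data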;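 further: ratio of well median GFP fluorescence to mean of DMSO wells on the plate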
LAP4-GFP MLPCN – modulators of TOR pathway LAP4-GFP in S. cerevisiae; S. cerevisiae LAP4-GFP multiplex, flow cytometry GFP, 3 h; median GFP as percent of DMSO wells; 0.34% of 320,000 active; GFP response vs DMSO, % at 10 µM; AID 2023;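 active means GFP response vs DMSO above a set limit, about the screen mean plus 3 SD, cut at about 150% in these data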
AGP1-GFP MLPCN – alters AGP1-GFP fluorescence in TOR pathway yeast screen. S. cerevisiae AGP1-GFP multiplex flow cytometry, 3 h; GFP as percent of DMSO wells. GFP response vs DMSO, % at 10 µM. 0.02% of 320,000 active. AID 2066;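 active means GFP response relative to DMSO above a set limit, near screen average plus 3 SD, cut at about 150% in these data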;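 further: median GFP channel fluorescence of the gated AGP1 strain per well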
LAP4-GFP pick2 – yeast LAP4-GFP modulation, second cherry pick. S. cerevisiae LAP4-GFP strain, flow cytometry GFP, 3 h. shares compounds with LAP4-GFP MLPCN. 20% of 590 active. GFP response vs DMSO, % at 10 µM. AID 2621;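 active means GFP signal as percent of the solvent control above about 150%, meaning raised reporter expression, limit read from the data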
MEP2-GFP pick2 – second confirmation of modulators of TOR reporter MEP2-GFP in yeast; shares compounds with LAP4-GFP MLPCN; S. cerevisiae MEP2-GFP strain, flow cytometry GFP, 3 h; 10% of 590 active; GFP response vs DMSO, % at 10 µM;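 active means GFP signal above 150% of the solvent control wells, that is a rise of more than half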;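 further: median channel GFP fluorescence of all gated yeast cells per well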
RPL19A GFP CP2 – reconfirmed modulator of RPL19A-GFP TOR reporter in yeast | shares compounds with LAP4-GFP MLPCN | S. cerevisiae RPL19A-GFP strain, flow cytometry GFP, 3 h; stronger effect = lower value; 100% means same as DMSO wells | GFP response vs DMSO, % at 10 µM | 3% of 590 active;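 active means under 65% GFP response relative to DMSO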;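 further: median GFP channel fluorescence per well over the all cells gate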
CIT2 GFP CP2 – second confirmation of modulators of TOR reporter CIT2-GFP in yeast. 8% of 590 active. shares compounds with LAP4-GFP MLPCN. AID 2624. S. cerevisiae CIT2-GFP strain, flow cytometry GFP, 3 h; DMSO control wells read 100%. GFP response vs DMSO, % at 10 µM;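 active means GFP response vs DMSO above about 150%, limit read from the data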;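 further: median green fluorescence per well over all gated yeast cells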
AGP1 GFP CP2 – reconfirmed modulator of AGP1-GFP TOR reporter in yeast. shares compounds with LAP4-GFP MLPCN. S. cerevisiae AGP1-GFP strain, flow cytometry GFP, 3 h. percent response vs DMSO, % at 10 µM. 590 tested, under 10 active;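 active means over 150 percent of DMSO response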;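 further: median GFP channel fluorescence over all cells without mother daughter split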
s288c autofluor – yeast s288c autofluorescence artifact, counter-screen; 610 tested, under 10 active; shares compounds with LAP4-GFP MLPCN; S. cerevisiae s288c, 520 nm autofluorescence, flow cytometry, 3 h; stronger effect = higher value; zero means same as solvent-only cells; fluorescence change (kMESF span) at 33 µM;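 active means fluorescence span over the dose series, or activity score, above about 33, limit read from the data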
s288c autofl DR – yeast s288c autofluorescence artifact in dose response | shares compounds with LAP4-GFP MLPCN | S. cerevisiae s288c parental, compound autofluorescence, flow cytometry, 3 h | fluorescence change (span) at 33 µM | 110 tested, under 10 active;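 active means fluorescence change span, or the activity score built from it, above 25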
TORC1 bypass – stops wildtype yeast growth while TORC1 bypass cells still grow; shares compounds with LAP4-GFP MLPCN; S. cerevisiae BY4741 spot growth rating, 48-72 h; stronger effect = lower value; growth rating (0-3) at 30 µM; 120 tested, under 10 active;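 active means growth rating at most 1 for wild type yeast while the TORC1 bypass strain still grows fully, rated 3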
Numbers stand for hits; . = inactive; ? = inconclusive; / = no result shown; [ ] = another dose, or the depositor's remark.

SMILES	MEP2 TOR yeast	RPL19A-GFP yeast	CIT2 TOR yeast	LAP4-GFP MLPCN	AGP1-GFP MLPCN	s288c autofluor	others
CCOC(=O)Cn1cc(/C=C/[N+](=O)[O-])c2ccccc21	.	.	.	154	.	.
O=C(Oc1c(Cl)cc(Cl)c2cccnc12)c1ccco1	.	.	.	230	.	.	s288c autofl DR=.;TORC1 bypass=.
CCSc1ccc(-c2nn(-c3ccccc3)cc2/C=C(/C#N)C(=O)NC)cc1	.	.	.	.	.	/	LAP4-GFP pick2=.;MEP2-GFP pick2=.;RPL19A GFP CP2=.;CIT2 GFP CP2=.;AGP1 GFP CP2=.
CCc1sc(C(=O)NCCCn2ccnc2)cc1Br	.	?	?	.	.	/
CC1(C)[C@H]2CC=C(CN3CCC(N4CCC(C(=O)N5CCCC5)CC4)CC3)[C@@H]1C2	.	.	.	.	.	/
CNc1nc(N)cc(Oc2cccc(Cl)c2)n1	/	/	/	/	/	/	TORC1 bypass=.
Cc1ccc(NN2C(=O)C=C(c3ccc(Cl)cc3)C2=O)cc1	.	.	.	203	.	.
NC(=O)c1cc(Cl)ccc1OCC(=O)Nc1ccc2c(c1)OCO2	.	.	.	.	.	/
O=C1C2C3C=CC(CO)(O3)C2C(=O)N1c1ccccc1-c1ccccc1 (stereo not given)	.	.	.	193.9	.	.
N/C(=N\OC(=O)c1cc(Br)ccc1Cl)c1ccccn1	.	.	.	208	.	.
Cc1ccc2c(nc3s/c(=C\c4ccc(-c5ccccc5C(=O)O)o4)c(=O)n32)c1C	184	.	.	.	.	.
COc1ccc(N2CC(C(=O)NC3=NCCS3)CC2=O)cc1 (stereo not given)	.	.	.	.	.	/
Cc1cc(=O)oc2cc(OCC(=O)NCCCn3ccnc3)ccc12	.	.	.	.	.	/
COC(=O)C1CCN(C(=O)C2CCN(C(=O)[C@@H](NS(=O)(=O)c3ccc(C)cc3)C(C)C)CC2)CC1	.	.	.	.	.	/
CCOc1ccc(N(CC(=O)Nc2ccc(C)c(C)c2)S(C)(=O)=O)cc1	.	.	.	.	.	/
O=C1C=CC(=O)N1Cc1ccccc1	.	.	.	159	.	/	LAP4-GFP pick2=.;MEP2-GFP pick2=.;RPL19A GFP CP2=.;CIT2 GFP CP2=.;AGP1 GFP CP2=.
C=C(CC[C@@H](O)C(C)(C)O)[C@H]1CC[C@]2(C)[C@@H]1CCC1[C@@]3(C)CCC(=O)C(C)(C)C3CC[C@]12C (stereo not given in full)	.	.	.	157.8	.	/	LAP4-GFP pick2=.;MEP2-GFP pick2=.;RPL19A GFP CP2=.;CIT2 GFP CP2=.;AGP1 GFP CP2=.
CN(Cc1ccccc1F)c1nc(-c2cccnc2)nc2ccccc12	.	.	.	.	.	/
Cc1ccc(N/N=C/c2c(O)cc(C)oc2=O)cc1	.	.	.	.	.	/
Cc1ccccc1OCC(=O)NNC(=S)NC(=O)c1ccco1	.	.	.	159	.	.
O=C(CCS(=O)(=O)c1ccc2c(c1)NC(=O)CS2)NCCc1ccc(Cl)cc1	.	.	.	.	.	/
CC(C)(C)C(=O)C(Cl)C(=O)Nc1ccccc1 (stereo not given)	.	.	.	285	.	.	s288c autofl DR=.;TORC1 bypass=.
O=c1[nH]c(C2CCN(S(=O)(=O)c3ccccc3)CC2)nc2c1nnn2Cc1c(F)cccc1Cl	.	.	.	.	.	/
COc1ccc(-c2cc3c(=O)n(CC(=O)NCCN4CCCC4)nc(C)n3n2)cc1	.	.	.	.	.	/
CC1=CC(=O)c2ccccc2C1=O	.	.	.	.	.	/
SMILES	MEP2 TOR yeast	RPL19A-GFP yeast	CIT2 TOR yeast	LAP4-GFP MLPCN	AGP1-GFP MLPCN	s288c autofluor	others
Cc1c(C(=O)Nc2ccc3nc(N4CCOCC4)sc3c2)oc2ccccc12	.	.	.	.	.	/
COc1ccc(/C=C(\NC(=O)c2ccc([N+](=O)[O-])cc2)C(=O)N2CCOCC2)cc1	.	.	.	.	.	/
O=C1c2cccc3c([N+](=O)[O-])ccc(c23)C(=O)N1O	350	.	274	228	.	.
O=c1c(-c2ccccc2)c(O)nc(SCCN2CCOCC2)n1-c1ccccc1	.	.	.	.	.	/
Cc1ccc(C)c(N2C(=N)S/C(=C\c3ccc(-c4ccccc4C(=O)O)o3)C2=O)c1	.	.	.	.	.	/
O=C(OCC(=O)N1CCN(C(=O)c2ccco2)CC1)c1cc(-c2ccccc2)nc2ccccc12	203	.	.	163	.	.	LAP4-GFP pick2=.;MEP2-GFP pick2=215;RPL19A GFP CP2=.;CIT2 GFP CP2=.;AGP1 GFP CP2=.
Cc1ccc(/C=C/C(=O)N2CCc3ccccc32)o1	.	.	.	168[may fluoresce green]	.	/	LAP4-GFP pick2=.;MEP2-GFP pick2=.;RPL19A GFP CP2=.;CIT2 GFP CP2=.;AGP1 GFP CP2=.
c1ccc(-c2csc(Nc3cccnc3)n2)nc1	.	.	.	.	.	.	LAP4-GFP pick2=.;MEP2-GFP pick2=.;RPL19A GFP CP2=.;CIT2 GFP CP2=.;AGP1 GFP CP2=.
CCN1CCN(C2=C(NS(=O)(=O)c3ccc(Br)cc3)C(=O)c3ccccc3C2=O)CC1	.	.	.	.	.	/
Cc1cc([N+](=O)[O-])ccc1NC(=O)Nc1ccc(F)cc1F	.	.	.	171	.	/	LAP4-GFP pick2=.;MEP2-GFP pick2=.;RPL19A GFP CP2=.;CIT2 GFP CP2=.;AGP1 GFP CP2=.
CC1CC(C)CN(C(=O)C(C)N(C)CC(=O)Nc2ccc(Cl)cc2)C1 (stereo not given)	.	.	.	.	.	/
